Measurements published in the OligoGym collection.

Biological target: CLDN23
Assay: pooled miR-30 sensor sort-seq; sequence = guide strand
Settings: shRNA
Further: reference of the scale not given here.

Sequence	sensor-assay potency score (higher = more potent)
ATGGTGCTGACGCTGCTGCGGC	-1.77
TGGCCGTCGCTGTAGTACTTGA	-1.77
TAGTACTTGATGGCGGGCGCCA	-1.32
TTGGTGTAGGCCTTGGGCCGCG	-1.14
TCGCTGTAGTACTTGATGGCGG	-1.12
TGGATGGTGCTGACGCTGCTGC	-1.17
TTGAGCAGGAGCCCGCAGGGCG	-1.37
TTGGGCTCGTCCTGCCAGCAGC	-1.78
TACAACTCCACGTCCACTGGCT	0.00465
TTGGATGGTGCTGACGCTGCTG	-0.0148
AAGTTGGGCTCGTCCTGCCAGC	-1.5
TGTAGCTGACCTGCACCGTGAC	-0.702

Biological target: CLDN6
Assay: as above
Settings: shRNA

Sequence	sensor-assay potency score (higher = more potent)
AATCCCAGAGGTGAGCACCAGG	-1.46
TTTGATAAAAATGTGAGTGTAA	0.357
TTGGGCCTCAGCCACCAGGGGG	-1.51
TAGACCAGCAAGCCGAACAGGG	-0.8
TCCACACAGGTGGTACACTTGG	-1.58
ATTAGCGTCAGGACCCCTGAGA	-0.855
ACAAAGACAATCCCAGAGGTGA	-0.71
TAGCGGGCCATGTAATGGCTGG	-1.06
TAGAAGTCCCGGATGATGGCAT	0.0775
ATGACAAAGACAATCCCAGAGG	-1.76
TTTGTTAACAGATCATTTGTTT	0.0812
TTCTCCTCCACACAGGTGGTAC	-1.81
